Compounds with a hit are over-represented: about 4% of the library has one in this group of screens.
CF NFkB inh: inhibitors of PAF-induced NF-kB signaling, primary screen, cell-based, GFP fluorescence, uHTS; KKLEB NF-kB-GFP reporter, GFP fluorescence overnight; inhibition, % at 5 µM; 0.86% of 360,000 active; AID 588850, 2011;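 active = at least 50% inhibition at 5 µM, scaled per plate between neutral and stimulator controls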;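 note: PAF is a Pseudomonas aeruginosa culture filtrate used as stimulus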
TWEAK-Fn14 inh: inhibitors of TWEAK-Fn14 signaling, primary screen, luciferase reporter cells, uHTS. 2% of 360,000 active. TWEAK-stimulated Fn14 reporter cells, luciferase luminescence, 8 h. inhibition, % at 10 µM. AID 1159606, 2016; in the data active = inhibition above about 50%
HIF-2a inh: HIF-2a reporter inhibitors, primary screen, luminescence, 786-0 RCC cells. 0.72% of 360,000 active. inhibition, % at 18.8 µM. 786-0 RCC cells HIF-2a reporter, luciferase luminescence, overnight;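 active = inhibition of the luminescence signal of 40% or more relative to plate controls, in a single-dose primary screen at 18.75 µM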
TROY NFkB inh: inhibitors of TROY-driven NF-kB signaling, primary screen, Q293 LMP1-TROYcd cells, NF-kB luciferase, uHTS; AID 1347056, 2019; Q293 LMP1-TROYcd NF-kB luciferase reporter, 4 h; 0.98% of 360,000 active; inhibition, % at 10 µM;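 active = compounds whose plate-normalised and pattern-corrected inhibition of the luciferase reporter signal at the single screening dose is 50% or more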
Peg3 prom inh: Peg3 promoter-driven luciferase inhibitors, primary screen, cell-based, HeLa, luciferase luminescence | HeLa PEG-Prom luciferase reporter, overnight | inhibition, % at 20 µM | 1.7% of 360,000 active;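 active = inhibition of at least 50% at 20 µM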
KKLEB tox: cytotoxicity in KKLEB CF airway cells, primary screen, cytotoxicity control for CF NF-kB inhibitor project, cell-based, uHTS, fluorescence assay plates | KKLEB CF airway cells viability, ATPlite luminescence, overnight; hits give low values; cells stimulated with P. aeruginosa culture filtrate | activity change (cytotoxicity), % at 5 µM | 0.36% of 360,000 active | AID 602141, 2011;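 active = corrected activity change at or below -50% at 5 µM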
Of the large screens only hits and unclear results are named; the others gave an inactive call.

O=C(O)c1cc(-c2ccc(/C=C3/SC(=S)N(Cc4ccccc4)C3=O)o2)ccc1Cl	TROY NFkB inh 51.8
COc1cccc(/C=N/Nc2nc3ccccc3n3cnnc23)c1	none
COc1cc(NCCCCCCCN)c2ncccc2c1	TWEAK-Fn14 inh 96.5
COc1ccc(NC(=O)c2sc3ncnc(N4CCN(c5ccccn5)CC4)c3c2C)cc1Cl	TWEAK-Fn14 inh 75.8
CCc1ccc(S(=O)(=O)/N=C2\C=C(NS(=O)(=O)c3ccccc3)C(=O)c3ccccc32)cc1	CF NFkB inh 69.0
COc1ccc(NC(=O)CSc2nnnn2C)cc1S(=O)(=O)N1CCCCC1	none
CC(C)(C)c1ccccc1NC(=O)Nc1nc(C(N)c2ccccc2Cl)cs1 (stereo not given)	none
Cc1ccc(-n2ncc(C(=O)Nc3cc(Cl)cc(Cl)c3)c2C2CCNCC2)cc1C	Peg3 prom inh 59.5
COc1ccccc1CNS(=O)(=O)c1c(C)cc(C)cc1C	none
C[C@@H]1CN([C@H](C)CO)C(=O)c2cc(C#CC3CCCCC3)cnc2O[C@H]1CN(C)Cc1cccnc1	none
COc1ccc(OC)c(S(=O)(=O)NC(=O)C2(C)CCN2C(=O)CC2CCCC2)c1 (stereo not given)	none
C=CCn1c(SCC(=O)Nc2sccc2C(N)=O)nc2sc(C)c(C)c2c1=O	TROY NFkB inh 51.0
COc1ccc(C2=Nc3ccccc3N(C(=O)c3ccc4ncccc4c3)C2C(=O)NC2CCCC2)cc1 (stereo not given)	none (no result: CF NFkB inh, TWEAK-Fn14 inh, TROY NFkB inh, Peg3 prom inh, KKLEB tox)
COc1ccc(-c2csc(NC(=S)NC(=O)/C=C/c3ccc(C(C)C)cc3)n2)cc1OC	TWEAK-Fn14 inh 65.6, TROY NFkB inh 69.8
CSc1nc(N)nc(SCCS(=O)(=O)c2ccc(Cl)cc2)c1C#N	KKLEB tox -65.3
COC(=O)c1ccsc1NC(=O)CN1CCN(c2ncccn2)CC1	none
Cc1cc(NC(=O)NC(=O)c2ccccc2)no1	none
Cc1ccc(OCC(=O)NNC(=O)C2CCN(c3ncnc4sc(C)c(C)c34)CC2)cc1	none
COc1ccc(Br)cc1C1NC(=O)NC(C)=C1C(=O)N(C)C (stereo not given)	KKLEB tox -53.3
O=C(Nc1ccc2oc(-c3ccccc3)nc2c1)c1ccc2c(c1)OCCO2	TROY NFkB inh 58
Cn1ncc2c(Nc3cccc(Cl)c3)nc(Nc3cccc(Cl)c3)nc21	TWEAK-Fn14 inh 60
Cn1c(=O)[nH]c(=O)c2c1nc(SCc1ccccc1Cl)n2CC(N)=O	none
CCOCCn1c(N2CCCC2)nc2c1c(=O)n(C)c(=O)n2C	none
COC(=O)[C@@H](NCc1ccc(B(O)O)cc1)C(C)C	none
CC(=O)c1ccc(NC(=O)CN2CCOCC2)cc1	TWEAK-Fn14 inh 109.6
CCOC(=O)C1CCCN(C(=O)c2cc(F)ccc2C)CC1 (stereo not given)	none
CC(NC(=O)c1cccnc1Sc1ccccc1)c1ccc(S(N)(=O)=O)cc1 (stereo not given)	none
O=C(CCS(=O)(=O)c1ccc(Cl)cc1)Nc1nccs1	TROY NFkB inh 56.7
O=C(Nc1cccc(-c2cccc(F)c2)c1)C1CCN(C2CCOCC2)CC1	none
COc1ccc(-c2ccc(C(=O)Nc3cccc(C(C)=O)c3)c3occc23)c(C)c1	none
COc1cccc(NC(=O)c2ccc3c(c2)OCCO3)c1	TWEAK-Fn14 inh 57
COc1ccc(CCNc2c3ccccc3nc3ccccc23)cc1OC	HIF-2a inh 50.9, Peg3 prom inh 72.8
COc1cc(C(=O)N2CCCC(c3cc(C(=O)NCc4ccc(F)cc4)no3)C2)cc(OC)c1C (stereo not given)	none
COc1ccccc1NC(=O)Cc1nnc(SCC(=O)Nc2nccs2)n1C	none
CC(=O)c1cccc(N(C(=O)c2ccco2)C(C(=O)NC2CCCC2)c2cccs2)c1 (stereo not given)	none
O=[N+]([O-])/C=C/c1c(OCc2ccccc2)ccc2ccccc12	CF NFkB inh 60.6, HIF-2a inh 95.2, Peg3 prom inh 100.5, KKLEB tox -53.9
COc1cc2c(cc1OC)C(CNC(=O)C=Cc1ccccc1)C2 (stereo not given)	none
CCCCC(CC)CN=C(N)NC(N)=NCCCCCCN=C(N)NC(N)=NCC(CC)CCCC (stereo not given)	CF NFkB inh 52, TWEAK-Fn14 inh 105, HIF-2a inh 98, TROY NFkB inh 71, Peg3 prom inh 103
CCc1ccc2oc(-c3cc(N)ccc3Cl)nc2c1	TWEAK-Fn14 inh 83, TROY NFkB inh 57
COc1cc(NC(=O)COc2ccccc2[N+](=O)[O-])ccc1NC(=O)c1cccs1	Peg3 prom inh 56.9

From PubChem BioAssay
